According to PubChem BioAssay:
The source made the active and inactive calls. Unless noted, no rule for the calls is given here.

Assays:
[1] = tested on: XIP peptide (Xip251-270) binding; test: small-molecule binders of XIP peptide, primary screen, biochemical, small-molecule microarray, fluorescence 635/667 nm, 0.1 µg/mL protein (AID 1182); settings: fluorescent protein binding, 635 nm, higher = more signal, called active from +8 up or from −8 down
XIP peptide (Xip251-270) = test: small-molecule binders of XIP peptide, primary screen, biochemical, small-molecule microarray, fluorescence 635/667 nm, 0.5 µg/mL protein (AID 1183); settings: small-molecule microarray binding, fluorescence 635 nm; higher = more signal
[2] = Plasmodium falciparum growth inhibition, primary screen, strain 3D7, DAPI fluorescence, 100 nL (AID 1184);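 also: parasites grown inside human red blood cells in medium with human serum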; settings: P. falciparum 3D7 growth, 3 d, higher = more signal
[3] = target: Homeobox protein Hox-A13 (Mus musculus) (UniProt Q62424); test: inhibitors of HoxA13-DNA binding, primary screen, biochemical, fluorescence polarization, labeled oligonucleotide (AID 1185); settings: 15 min, higher = more signal, called active from +8 up or from −8 down
[4] = inhibitors of hydroxyurea-induced Chk1 phosphorylation, primary screen, imaging, HeLa, phospho-Chk1 antibody, percent positive cells (AID 1186); settings: hydroxyurea-induced phospho-Chk1 immunofluorescence imaging, higher = more signal
[5] = inhibitors of hydroxyurea-induced Chk1 phosphorylation, primary screen, imaging, HeLa, phospho-Chk1 nuclear intensity (AID 1187); settings: hydroxyurea-induced phospho-Chk1 immunofluorescence imaging, higher = more signal

Homeobox protein Hox-A13 (Mus musculus), sequence (Q62424 whole entry, looked up): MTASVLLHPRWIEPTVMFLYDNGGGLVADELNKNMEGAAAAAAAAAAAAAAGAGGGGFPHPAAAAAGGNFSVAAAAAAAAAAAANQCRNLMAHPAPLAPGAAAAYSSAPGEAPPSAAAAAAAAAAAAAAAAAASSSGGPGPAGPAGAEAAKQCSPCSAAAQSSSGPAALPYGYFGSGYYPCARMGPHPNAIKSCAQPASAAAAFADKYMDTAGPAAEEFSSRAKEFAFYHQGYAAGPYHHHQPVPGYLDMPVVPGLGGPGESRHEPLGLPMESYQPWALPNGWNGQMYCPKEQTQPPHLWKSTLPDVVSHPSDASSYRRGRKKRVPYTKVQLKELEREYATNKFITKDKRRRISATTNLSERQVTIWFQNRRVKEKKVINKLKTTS

Row | SMILES | composite z-score [1] | composite z-score (XIP peptide (Xip251-270)) | z-score [2] | z-score [3] | z-score [4] | z-score [5]
1 | CC(C)N1C(=O)c2ccccc2[C@](C)(C(=O)NCCCN(C)C)[C@@H]1c1ccc(CO)cc1 | 0.289 (inactive) | 0.431 | 0.191 | -1.73 (inactive) | 0.0165 (inactive) | 0.149 (inactive)
2 | COc1ccc([Si](C)(C)[C@@H]2[C@@H](CCO)O[C@]3(C(=O)N(Cc4ccc(N5C(=O)c6cccc7cccc5c67)cc4)c4ccccc43)[C@H]2C)cc1 | 0.476 (inactive) | 0.596 | -2.68 | -0.946 (inactive) | -0.903 (inactive) | -0.198 (inactive)
3 | CCOC(=O)C[C@H]1[C@H](OC(=O)c2cc3ccccc3oc2=O)[C@@H](NC(=O)c2ccc3ccccc3c2)c2cc(OCCCO)ccc2N1C(=O)c1ccccc1 | 0.126 (inactive) | 0.218 | -2.17 | 0.287 (inactive) | 0.371 (inactive) | 0.632 (inactive)
4 | CN1C(=O)C2C=CC(C(O)C=Cc3ccc([N+](=O)[O-])cc3)N(N3CCCCC3)C2C1=O (configuration not stated) | 0.62 (inactive) | 0.776 | 0.986 | -4.74 (inactive) | 0.579 (inactive) | -0.157 (inactive)
5 | CC(C)[Si]1(C(C)C)O[C@@H](c2ccccc2)c2cc(-c3ccc(-c4ccc(Cl)c(Cl)c4)o3)nc(CCc3ccccc3)c21 | -0.0577 (inactive) | -1.03 | 0.952 | -0.21 (inactive) | 0.0301 (inactive) | -0.289 (inactive)
6 | O=C1c2ccccc2[C@](Cc2ccccc2I)(C(=O)O)[C@H](c2ccc(CO)cc2)N1Cc1ccccc1C(F)(F)F | 0.185 (inactive) | 0.506 | 0.33 | -5.85 (inactive) | -0.344 (inactive) | -0.572 (inactive)
7 | C=CCOC(=O)[C@H]1[C@@H]2C(=O)O[C@@H](c3ccccc3)[C@@H](c3ccccc3)N2[C@@H](c2ccc(OCCOC(=O)[C@@H]3C[C@@H]4C(=O)NCC(=O)N4[C@@H]3c3ccc(O)cc3)cc2)[C@]12C(=O)Nc1ccc(I)cc12 | 0.2 (inactive) | 0.825 | -1.11 | 0.274 (inactive) | 0.147 (inactive) | 0.192 (inactive)
8 | O=C1C2C=CC(C(O)c3ccc(B(O)O)cc3)N(Nc3ccc([N+](=O)[O-])cc3)C2C(=O)N1c1ccccc1 (configuration not stated) | 0.432 (inactive) | 0.208 | 1.18 | -1.63 (inactive) | -0.169 (inactive) | -0.219 (inactive)
9 | COC(=O)c1nc2oc1CC[C@@H](CO)NC(=O)N(C)Cc1cn(nn1)C[C@H](Cc1ccccc1)NC2=O | 0.827 (inactive) | 0.969 | 1.24 | -1.31 (inactive) | -0.0288 (inactive) | -0.455 (inactive)
10 | [N-]=[N+]=Nc1ccccc1[C@@H]1OC(c2ccc(OCCCO)cc2)=N[C@]1(CCS(=O)(=O)c1ccccc1)C(=O)O | 0.97 (inactive) | 0.727 | -1.19 | -4.69 (inactive) | -0.273 (inactive) | -0.0293 (inactive)
11 | COc1ccc([Si](C)(C)[C@H]2[C@H](CCO)O[C@@]3(C(=O)N(Cc4ccccc4)c4ccc(N5C(=O)COc6ccccc65)cc43)[C@@H]2C)cc1 | 0.577 (inactive) | 0.473 | -1.09 | -0.771 (inactive) | -0.584 (inactive) | -0.791 (inactive)
12 | CN1C(=O)C2C=CC(C(O)c3ccccc3)N(NC(=O)OC(C)(C)C)C2C1=O (configuration not stated) | 0.4 (inactive) | 0.886 | -0.305 | -0.867 (inactive) | 0.253 (inactive) | -0.0164 (inactive)
